For part of these data: Results with a measured potency or affinity are listed apart. Activity calls are given as the source filed them.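 Rule for the calls, unless noted: active = calcium signal ratio cut to more than 3 SD under the fully stimulated control mean yet still positive, in both repeats and the primary screen; inactive = the rest.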

Assay [1] in a line: thallium flux activation in parental CHO cells, counter-screen for KCNQ1 potentiator project (AID 493006;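 active = duplicate-averaged activation above buffer control mean plus 5 SD of those controls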;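 note: fluorescence ratio of max minus min over baseline after K+ and Tl+ depolarization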). To be noted: parental CHO-K1 cells, FluxOR thallium flux, at 10 µM; stronger effect = higher value.
The target of assay [2] is Potassium voltage-gated channel subfamily KQT member 1 (Homo sapiens) (UniProt P51787). The assay can be described thus: KCNQ1 potassium channel potentiators, confirmation, FluxOR thallium flux, CHO cells, duplicates (AID 493007;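 active = potentiation averaged over duplicate wells exceeding buffer-only control mean by more than 3 SD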;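 note: 0% = buffer-only wells and 100% = R-L3 activator control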). The following applies: KCNQ1 cell line, FluxOR thallium flux fluorescence, at 10 µM; stronger effect = higher value, % of reference activator effect, buffer zero.
Sequence of Potassium voltage-gated channel subfamily KQT member 1 (Homo sapiens) (P51787 whole entry, looked up): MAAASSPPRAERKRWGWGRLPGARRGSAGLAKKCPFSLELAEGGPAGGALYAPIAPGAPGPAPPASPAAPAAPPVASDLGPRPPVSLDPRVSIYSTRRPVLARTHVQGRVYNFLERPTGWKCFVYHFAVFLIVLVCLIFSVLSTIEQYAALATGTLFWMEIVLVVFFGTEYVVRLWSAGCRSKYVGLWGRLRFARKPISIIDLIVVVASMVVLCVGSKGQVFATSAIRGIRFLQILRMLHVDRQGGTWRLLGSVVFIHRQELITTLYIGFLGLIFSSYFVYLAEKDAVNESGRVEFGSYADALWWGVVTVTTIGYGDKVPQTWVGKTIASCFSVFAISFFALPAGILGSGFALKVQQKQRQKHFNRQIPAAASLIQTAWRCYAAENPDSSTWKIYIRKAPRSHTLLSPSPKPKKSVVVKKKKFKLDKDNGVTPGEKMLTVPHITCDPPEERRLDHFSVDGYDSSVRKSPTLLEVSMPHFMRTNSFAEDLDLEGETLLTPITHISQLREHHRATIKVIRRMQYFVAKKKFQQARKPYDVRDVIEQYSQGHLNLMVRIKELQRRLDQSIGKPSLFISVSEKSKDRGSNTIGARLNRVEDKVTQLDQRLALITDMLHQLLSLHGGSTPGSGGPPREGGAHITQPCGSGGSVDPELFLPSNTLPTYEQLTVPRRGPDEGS

In assay [3] the target is Potassium voltage-gated channel subfamily KQT member 2 (Rattus norvegicus) (UniProt O88943). Kind of assay: rat KCNQ2 channel potentiation, selectivity assay for KCNQ1 potentiator project, KCNQ2-CHO-K1 cells (AID 493009;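 active = mean duplicate potentiation above the buffer control mean plus 5 SD of buffer wells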;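 note: assay conditions were tuned for KCNQ1 rather than KCNQ2 modulators; signal is max minus min fluorescence divided by baseline after thallium stimulus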). To be noted: FluxOR thallium flux fluorescence, at 10 µM; stronger effect = higher value, scaled: buffer 0, activator control 100.
Sequence of Potassium voltage-gated channel subfamily KQT member 2 (Rattus norvegicus) (O88943 whole entry, looked up): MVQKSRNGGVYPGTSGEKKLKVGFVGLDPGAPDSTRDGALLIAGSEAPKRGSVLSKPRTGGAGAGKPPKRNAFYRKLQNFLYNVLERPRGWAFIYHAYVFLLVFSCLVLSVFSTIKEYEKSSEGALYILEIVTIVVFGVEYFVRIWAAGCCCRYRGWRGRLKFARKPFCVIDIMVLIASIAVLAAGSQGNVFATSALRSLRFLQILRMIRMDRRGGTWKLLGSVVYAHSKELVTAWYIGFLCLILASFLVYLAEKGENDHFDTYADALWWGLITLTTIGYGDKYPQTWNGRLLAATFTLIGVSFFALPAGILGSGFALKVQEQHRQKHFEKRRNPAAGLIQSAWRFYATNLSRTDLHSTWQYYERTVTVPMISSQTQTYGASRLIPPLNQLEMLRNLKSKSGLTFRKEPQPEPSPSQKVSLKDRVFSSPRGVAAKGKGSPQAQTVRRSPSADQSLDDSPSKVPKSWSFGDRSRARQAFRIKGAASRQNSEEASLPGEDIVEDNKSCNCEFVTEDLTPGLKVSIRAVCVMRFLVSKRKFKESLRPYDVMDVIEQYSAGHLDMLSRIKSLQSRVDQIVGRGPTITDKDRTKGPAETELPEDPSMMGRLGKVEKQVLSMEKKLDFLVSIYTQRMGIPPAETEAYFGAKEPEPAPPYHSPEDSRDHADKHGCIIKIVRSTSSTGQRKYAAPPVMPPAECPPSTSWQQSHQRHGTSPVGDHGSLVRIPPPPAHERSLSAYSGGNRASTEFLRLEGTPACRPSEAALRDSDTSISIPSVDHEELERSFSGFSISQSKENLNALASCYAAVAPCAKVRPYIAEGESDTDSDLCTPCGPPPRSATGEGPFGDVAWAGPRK
For assay [4], the system named is TRPC4 beta (transient receptor potential cation channel C4), mouse. Kind of assay: activators of mouse TRPC4 channel, confirmation, cell-based, Fluo4 calcium, HEK293 TRPC4beta/mu-opioid, duplicates, 10 µM (AID 2426;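 active = fluorescence ratio normalized to control raised more than 50% in primary screen plus both repeat runs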). To be noted: Fluo4 calcium fluorescence, at 10 µM; stronger effect = higher value.
Assay [5] has as its system transient receptor potential cation channel C4 beta (TRPC4), mouse. Kind of assay: activators of mouse TRPC4 channel, confirmation, cell-based, second round, Fluo4, HEK293 TRPC4beta/mu-opioid, 1 µM (AID 2461;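 active = primary screen active and over 50% activation in each of two duplicate runs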). To be noted: Fluo4 calcium fluorescence, at 1 µM; stronger effect = higher value.
The test system of assay [6] is TRPC4 (transient receptor potential cation channel C4 beta), mouse. The assay can be described thus: positive allosteric modulators of mouse TRPC4, confirmation, cell-based, second round, Fluo-4, HEK293 TRPC4beta/mu-opioid, 1 µM (AID 2554;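 active = primary screen hit whose fluorescence ratio, in both repeats, exceeds the weak agonist control mean by 3 SD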). The following applies: DAMGO EC20, Fluo-4 calcium flux, at 1 µM; stronger effect = higher value.
Assay [7] has as its system TRPC4 beta (transient receptor potential cation channel C4), mouse. Kind of assay: positive allosteric modulators of mouse TRPC4, confirmation, cell-based, Fluo-4, HEK293 TRPC4beta/mu-opioid (AID 2555;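 active = primary screen hit whose calcium fluorescence ratio, in both repeats, exceeds the weak agonist control mean by 3 SD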). To be noted: DAMGO EC20, Fluo-4 calcium flux, at 10 µM; stronger effect = higher value.
The target in assay [8] is Short transient receptor potential channel 4 (Mus musculus) (UniProt Q9QUQ5). The assay can be described thus: inhibitors of mouse TRPC4 channel, confirmation, cell-based, Fluo4, HEK293 TRPC4beta/mu-opioid (AID 2636;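 active = calcium signal cut by more than 3 SD below the full-agonist control yet still positive, in both repeats and the earlier primary screen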). To be noted: DAMGO, Fluo4 calcium flux, at 10 µM; stronger effect = higher value.
Sequence of Short transient receptor potential channel 4 (Mus musculus) (Q9QUQ5 whole entry, looked up): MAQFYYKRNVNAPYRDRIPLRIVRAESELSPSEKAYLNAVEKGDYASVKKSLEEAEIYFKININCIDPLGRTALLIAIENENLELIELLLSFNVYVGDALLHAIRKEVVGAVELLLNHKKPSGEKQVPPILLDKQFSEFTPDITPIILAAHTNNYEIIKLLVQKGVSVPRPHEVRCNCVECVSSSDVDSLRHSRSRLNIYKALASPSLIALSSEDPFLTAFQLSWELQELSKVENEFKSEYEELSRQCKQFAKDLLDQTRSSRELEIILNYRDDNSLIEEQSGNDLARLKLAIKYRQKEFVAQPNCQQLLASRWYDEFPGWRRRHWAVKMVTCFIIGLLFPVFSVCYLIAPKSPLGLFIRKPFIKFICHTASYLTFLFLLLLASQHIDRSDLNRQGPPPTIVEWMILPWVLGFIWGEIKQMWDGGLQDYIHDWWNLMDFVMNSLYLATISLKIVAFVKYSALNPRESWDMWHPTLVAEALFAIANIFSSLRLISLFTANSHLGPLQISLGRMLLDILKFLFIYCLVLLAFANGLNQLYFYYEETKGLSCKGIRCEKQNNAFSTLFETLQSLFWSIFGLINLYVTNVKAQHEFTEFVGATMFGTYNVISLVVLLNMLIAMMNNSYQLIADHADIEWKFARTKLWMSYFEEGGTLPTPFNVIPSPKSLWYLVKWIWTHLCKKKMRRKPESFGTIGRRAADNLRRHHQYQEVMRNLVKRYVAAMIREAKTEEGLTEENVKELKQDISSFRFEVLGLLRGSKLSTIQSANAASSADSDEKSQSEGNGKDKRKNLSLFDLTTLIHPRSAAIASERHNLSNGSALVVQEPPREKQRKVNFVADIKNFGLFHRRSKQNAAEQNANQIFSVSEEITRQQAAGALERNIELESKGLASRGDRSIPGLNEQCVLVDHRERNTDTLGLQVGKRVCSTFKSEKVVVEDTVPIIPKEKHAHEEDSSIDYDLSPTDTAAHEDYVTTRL
Assay [9] has the same target. The assay can be described thus: inhibitors of mouse TRPC4 channel, confirmation, cell-based, second round, Fluo4, HEK293 TRPC4beta/mu-opioid, 1 µM (AID 2637).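 For inhibition: percent of integrated ratio relative to wells lacking test compound.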 The following applies: Fluo4 calcium flux, DAMGO, at 1 µM; stronger effect = higher value.
The target is the same in assay [10]. Kind of assay: mouse TRPC4 channel activators, dose response, cell-based, HEK293 TRPC4/mu-opioid, Fluo-4 calcium (AID 434937;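 active = primary screen activator hit with a dose response curve and TRPC4 channel activation at any tested dose; inactive = no activation, no dose response, or not a primary hit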).
For assay [11] the target is unchanged. The assay can be described thus: TRPC4 positive allosteric modulators, dose response, cell-based, HEK293 TRPC4/mu-opioid, Fluo-4 calcium, EC20 DAMGO (AID 434941;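 active = earlier screen potentiator hit that boosts the TRPC4 ion channel at some dose, with a dose response; inactive = no potentiation, no dose response, or not a prior hit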;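 note: calcium entry triggered by an EC20 dose of DAMGO at the co-expressed mu-opioid receptor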).
The target of assay [12] is Short transient receptor potential channel 6 (Mus musculus) (UniProt Q61143). Kind of assay: inhibition of mouse TRPC6 channel, confirmation, selectivity assay for TRPC4 inhibitor project, cell-based, HEK293, membrane potential dye, duplicate (AID 434948;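 active = active in primary screen and both duplicates, each dropping signal beyond three positive-control SD with fluorescence still positive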). The following applies: HEK293 TRPC6, membrane potential dye fluorescence, at 10 µM; inhibition: stronger effect = higher value, stimulated with maximal-effect acetylcholine unless noted; outcome: stimulated with maximal-effect acetylcholine unless noted.
Sequence of Short transient receptor potential channel 6 (Mus musculus) (Q61143 whole entry, looked up): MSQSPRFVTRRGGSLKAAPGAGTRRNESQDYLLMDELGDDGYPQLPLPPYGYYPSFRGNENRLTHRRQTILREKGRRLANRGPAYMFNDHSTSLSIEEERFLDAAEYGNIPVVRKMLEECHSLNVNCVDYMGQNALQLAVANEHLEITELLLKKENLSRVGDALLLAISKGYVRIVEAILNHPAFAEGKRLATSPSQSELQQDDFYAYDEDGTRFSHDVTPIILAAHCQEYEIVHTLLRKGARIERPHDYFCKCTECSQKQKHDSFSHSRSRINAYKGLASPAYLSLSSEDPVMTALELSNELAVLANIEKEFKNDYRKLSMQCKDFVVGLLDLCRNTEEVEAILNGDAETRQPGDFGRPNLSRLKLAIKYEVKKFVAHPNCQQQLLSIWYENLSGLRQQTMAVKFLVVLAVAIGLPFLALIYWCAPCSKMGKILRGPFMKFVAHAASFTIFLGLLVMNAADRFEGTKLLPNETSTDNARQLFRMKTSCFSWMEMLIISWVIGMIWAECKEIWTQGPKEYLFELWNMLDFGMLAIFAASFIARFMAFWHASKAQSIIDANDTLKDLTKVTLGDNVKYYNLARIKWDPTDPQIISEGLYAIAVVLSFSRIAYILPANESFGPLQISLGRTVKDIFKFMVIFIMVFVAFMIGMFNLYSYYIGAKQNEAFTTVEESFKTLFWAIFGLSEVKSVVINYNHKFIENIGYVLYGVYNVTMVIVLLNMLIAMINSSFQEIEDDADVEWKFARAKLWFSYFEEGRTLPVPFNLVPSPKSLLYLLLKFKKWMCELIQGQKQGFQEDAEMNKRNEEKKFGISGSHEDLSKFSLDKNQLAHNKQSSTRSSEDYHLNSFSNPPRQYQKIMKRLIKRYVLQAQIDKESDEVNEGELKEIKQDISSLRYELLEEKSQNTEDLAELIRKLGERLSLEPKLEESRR

The target is the same in assay [13]. The assay can be described thus: activation of mouse TRPC6 channel, confirmation, selectivity assay for TRPC4 activator project, cell-based, HEK293, membrane potential dye, duplicate (AID 434950;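 active = membrane potential signal rise above negative control mean plus 3 SD in both duplicates, also active in the earlier TRPC4 screen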). The following applies: HEK293 TRPC6, membrane potential fluorescence, at 10 µM; stronger effect = higher value.
Assay [14] shares this target. Kind of assay: TRPC6 potentiation by TRPC4 potentiator hits, confirmation, selectivity assay for TRPC4 potentiator project, HEK293 cells, membrane potential dye, duplicate (AID 434952;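 active = compound raising the membrane signal above positive-control mean plus 3 SD in both repeats, and a primary screen hit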). To be noted: HEK293 TRPC6, membrane potential dye fluorescence, at 10 µM; maximal acetylcholine added after compound unless noted.
For assay [15], the target named is Short transient receptor potential channel 4 (Mus musculus) (UniProt Q9QUQ5). Kind of assay: calcium flux activators in TRPC4/5HT1a cells, counter-screen for TRPC4 activator project, cell-based, second counter screen, HEK293 TRPC4/5HT1a, Fluo-4 (AID 434977;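 active = calcium signal rise above buffer-control mean plus 5 SD in both duplicates, and also a hit in the primary screen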). The following applies: Fluo-4 calcium flux, at 10 µM; stronger effect = higher value.
A short description of assay [16]: calcium flux inhibitors in TRPC4/5HT1a cells, confirmation, counter-screen for TRPC4 inhibitor project, cell-based, second counter screen, HEK293 TRPC4/5HT1a, Fluo-4 (AID 434978;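 active = primary screen active whose calcium signal fell more than 3 SD beyond the full-serotonin control mean in both duplicate plates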;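 for outcome: serotonin given first at submaximal then at maximal dose after compound preincubation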). To be noted: Fluo-4 calcium flux, at 10 µM; inhibition: stronger effect = higher value, serotonin added to trigger calcium flux unless noted; outcome: serotonin added to trigger calcium flux unless noted.

In assay [17] the test system is TRPC4 (mouse), co-expressed with 5HT1a in HEK293. Kind of assay: calcium flux potentiators in TRPC4/5HT1a cells, confirmation, counter-screen for TRPC4 potentiator project, cell-based, second counter screen, HEK293 TRPC4/5HT1a, Fluo-4 (AID 434979;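 active = signal rise over 3 SD above mean of control wells given weak agonist, in both repeats and first screen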). The following applies: Fluo-4 calcium flux, at 10 µM; outcome: serotonin added at its EC20 dose unless noted; potentiation: stronger effect = higher value, serotonin added at its EC20 dose unless noted.

Assay [18] can be described thus: calcium flux activation in mu-opioid HEK293 cells, confirmation, counter-screen for TRPC4 activator project, cell-based, HEK293 mu-opioid receptor line (AID 449723;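 active = hit in primary screen, with calcium signal over 5 SD above buffer well mean in both duplicates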;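 note: counter screen cells carry the mu-opioid receptor alone and lack TRPC4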). The following applies: Fluo-4 calcium fluorescence, at 10 µM; stronger effect = higher value.
Assay [19] can be described thus: calcium flux enhancement in mu-opioid HEK293 cells, confirmation, counter-screen for TRPC4 allosteric potentiator project, cell-based, HEK293 mu-opioid receptor line (AID 449724;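 active = calcium signal rise more than 3 SD above the low-dose agonist control mean, in both duplicate plates and the primary screen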;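 note: HEK293 cells carrying mu-opioid receptor only with no TRPC4 channel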). The following applies: Fluo-4 calcium flux, at 10 µM; compound added before EC20 DAMGO stimulus unless noted.
Assay [20] addresses Short transient receptor potential channel 4 (Mus musculus) (UniProt Q9QUQ5). The assay can be described thus: mouse TRPC4 channel inhibitors, dose response, cell-based, HEK293 TRPC4/mu-opioid, Fluo-4 calcium (AID 434942;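 active = primary screen inhibitor hit that blocks the TRPC4 channel at some tested dose, yielding a dose curve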).

In the case of `COc1cc(-n2c(=S)[nH]c3ccc(C)cc3c2=O)c(Cl)cc1Cl`, the activation in assay [1] was 182% (active). Besides, the figures for the potentiation in assay [2] and in [3] were 22.5% (active) and 153% (active), respectively.
Turning to `O=C(Cc1ccccc1)N1CCN(Cc2cccc(Br)c2)CC1`, the result in assay [4], in assay [5], in [6], in assay [7], in [9] and in assay [10] was inactive. Further, the result in assay [11], in [12], in assay [13], in assay [14], in [15] and in assay [17] was inactive. In addition, the outcome in [18] and in assay [19] was inactive. The figures for the inhibition in assay [8] and in [16] were 81% (active) and 37.8% (active), respectively.
Consider `CCOC(=O)C1(CCc2ccccc2)CCN(Cc2cccc3c2OCO3)CC1`, for which the result in assay [4], in assay [5], in assay [6], in [7], in assay [9] and in assay [10] was inactive. Also, the outcome in [11], in assay [12], in assay [13], in assay [14], in assay [15] and in assay [16] was inactive. The result in [17], in assay [18] and in assay [19] was inactive. In addition, the inhibition in assay [8] is 102% (active).
For `COc1ccc(C[C@@H]2c3cc(O)c(OC)cc3CCN2C)cc1O`, the result in assay [4], in assay [5], in assay [6], in assay [7], in assay [8] and in [9] was inactive. Further, the result in assay [10], in assay [11], in [20], in assay [12], in assay [13] and in assay [14] was inactive. The outcome in assay [15], in [16], in [17], in assay [18] and in [19] was inactive.
Take `CN1CCN(c2cccc3c2C(=O)c2ccccc2C3=O)CC1`: the outcome in assay [4], in [5], in assay [8], in assay [9], in assay [10] and in assay [11] was inactive. The outcome in assay [20], in assay [12], in assay [13], in [14], in assay [15] and in [16] was inactive. Besides, the result in [17], in assay [18] and in [19] was inactive. The potentiation was 16% (active) in assay [6] and 8% (active) in [7].
On to `Cc1ccc(C2CN(C)CC2C(=O)c2ccc(F)cc2)cc1` (stereo unspecified), for which the outcome in [4], in assay [5], in [6], in assay [7], in assay [10] and in assay [11] was inactive. The compound was classed as inactive in assay [12], in [13], in [14], in assay [15], in assay [17] and in assay [18]. Besides, the outcome in [19] was inactive. Also, the inhibition in [8] was 87% (active); in [9] it was 42% (active); in assay [16] it was 38% (active).
Consider `COC(=O)C(Cc1ccc(N(CCCl)CCCl)cc1)N=Cc1ccccc1O` (stereo unspecified), for which the result in [4], in [5], in assay [6], in assay [7], in assay [8] and in assay [9] was inactive. Also, the result in [10], in assay [11], in [20], in assay [12], in assay [13] and in assay [14] was inactive. Besides, the result in assay [15], in assay [16], in assay [17], in assay [18] and in assay [19] was inactive.
Turning to `Cc1ccc(CN2C3CCCC2CC(NC(=S)NCc2ccccc2)C3)cc1` (stereo unspecified), the result in assay [4], in [5], in assay [6], in assay [7], in assay [9] and in assay [10] was inactive. In addition, the result in assay [11], in assay [12], in [13], in [14], in assay [15] and in [17] was inactive. The result in [18] and in assay [19] was inactive. Also, the inhibition in [8] was 88% (active); in [16], 36.3% (active).
As for `CC(C)CN(CC(C)C)c1ccc(C=C2C(=O)NC(=S)NC2=O)cc1[N+](=O)[O-]`, the result in assay [4], in assay [5], in assay [6], in [7], in assay [10] and in assay [11] was inactive. For the same compound, the result in assay [13], in assay [15] and in assay [18] was inactive. The inhibition in assay [8] is 98% (active); in [9] it was 52% (active); in [16] it was 8.19% [stronger effect = higher value] (active). Further, the outcome in [12], in [14], in [17] and in [19] was “inactive [setting not given]” in each case.
In the case of `CC(Cc1ccccc1Sc1ccccc1)N(C)C` (stereo unspecified), the outcome in assay [4], in assay [5], in assay [6], in assay [7], in assay [8] and in assay [9] was inactive. In addition, the outcome in assay [10], in assay [11], in assay [20], in assay [12], in assay [13] and in assay [14] was inactive. The result in assay [15], in assay [16], in [17], in assay [18] and in [19] was inactive.
For `Cc1cccc(N2CCc3c2nc2ccccc2c3N)c1`, the outcome in [4], in [5], in assay [6], in assay [7], in [10] and in assay [11] was inactive. Moreover, the outcome in assay [12], in [13], in [14], in [15], in assay [17] and in assay [18] was inactive. Also, in [19], the result was inactive. The results for the inhibition in assay [8], in assay [9] and in [16] were 67% (active), 51% (active) and 24.6% (active), respectively.
As for `CCC1=Nc2cc(C(=O)N3CCC4(CC3)OCCO4)ccc2Sc2ccc(C)cc21`, the result in assay [4], in [5], in [6], in assay [7], in [9] and in assay [10] was inactive. Also, the result in assay [11], in assay [13], in assay [15] and in assay [18] was inactive. The inhibition in assay [8] was 74% (active). Moreover, the outcome in assay [12], in assay [14], in [16], in assay [17] and in assay [19] was “inactive [setting not given]” each time.
For `CCN(CC)P(=O)(/C=C(\Cl)c1ccccc1)/C=C(\Cl)c1ccccc1`, the outcome in [4], in [5], in assay [7], in assay [8], in [9] and in assay [10] was inactive. Also, the outcome in assay [11], in assay [20], in assay [12], in [13], in assay [14] and in [15] was inactive. Besides, the result in assay [16], in assay [17], in assay [18] and in [19] was inactive. In addition, the potentiation in assay [6] is 7% (active).
For `COc1ccc(OC)c(N2Cc3ccccc3C2=N)c1`, the outcome in assay [4], in assay [5], in assay [6], in assay [7], in [10] and in assay [11] was inactive. Moreover, the compound was called inactive in assay [12], in [13], in assay [14], in assay [15], in assay [17] and in assay [18]. Further, the outcome in assay [19] was inactive. Further, the inhibition in [8] was 96% (active); in assay [9], 56% (active); in [16], 21.8% (active).

Source of the values: PubChem BioAssay.
